BoNT A protease – blocks Botulinum neurotoxin A light chain protease; 360,000 compounds, 0.17% hits; AID 588499; multiplex microsphere protease substrate cleavage, flow cytometry; inhibition, % at 10 µM; further: plate controls were buffer without enzyme for full effect and enzyme alone for no effect
BoNT-F LC inh – blocks Botulinum neurotoxin F light chain protease. 360,000 compounds, 0.22% hits. inhibition, % at 10 µM. AID 588497. Multiplex microsphere protease cleavage assay, flow cytometry; in the data active means inhibition above about 35%, passing the limit was not always enough; inconclusive means no clear call, values can overlap the other calls; further: plate controls were buffer without enzyme for full effect and enzyme alone for no effect
Anthrax LF inh2 – blocks Bacillus anthracis lethal factor protease; multiplex microsphere protease cleavage assay, LF; 360,000 compounds, 0.12% hits; AID 588501; inhibition, % at 10 µM; further: plate controls were buffer without enzyme for full effect and enzyme alone for no effect
Bead autofluor – flagged as autofluorescent in microsphere protease counterscreen; compound autofluorescence counterscreen, microsphere flow cytometry; active compounds read high; 360,000 compounds, 3.1% hits; fluorescence intensity (concentration not given with the values); in the data active means fluorescence intensity above about 16000; inconclusive means no clear call, values can overlap the other calls
MazF activator – MazEF (E. coli) toxin RNase activation. 350,000 compounds, 0.32% hits. activation, % at 20 µM. FAM/BHQ RNA-DNA oligo cleavage fluorescence, 5 h. P0AE70; in the data active means activation above about 50%
Target sequence (P0AE70 whole entry, looked up): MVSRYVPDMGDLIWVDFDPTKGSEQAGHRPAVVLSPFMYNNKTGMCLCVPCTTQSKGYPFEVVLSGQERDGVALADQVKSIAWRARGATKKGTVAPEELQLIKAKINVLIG
BoNTA LC inh 1 – blocks botulinum neurotoxin A light chain protease | shares compounds with BoNT-F LC inh | multiplex microsphere protease assay, flow cytometry | 720 compounds, 3% hits | AID 602139 | inhibition, % at 10 µM; in the data active means inhibition above about 32%
BoNT-F LC CP1 – BoNT/F light chain protease inhibition; shares compounds with BoNT-F LC inh; multiplex microsphere protease cleavage assay, flow cytometry; inhibition, % at 10 µM; 720 tested, under 10 active; AID 602140; call rule not given here
Anthrax LF CP1 – blocks anthrax lethal factor protease. shares compounds with BoNT-F LC inh. multiplex microsphere protease cleavage assay, LF. inhibition, % at 10 µM. 720 tested, under 10 active; call rule not given here
* = called active by the depositor; ? = inconclusive; / = no result shown. An excerpt weighted towards active compounds, which were near 3.6% of everything screened. Unless noted, no stated cut-off is given here; in the data, active means inhibition above about 30%; inconclusive means no clear call, values can overlap the other calls; inactive means below that.

SMILES | BoNT A protease | BoNT-F LC inh | Anthrax LF inh2 | Bead autofluor | MazF activator | BoNTA LC inh 1 | BoNT-F LC CP1 | Anthrax LF CP1
CCc1ccc(Nc2nc3ccccc3c(=O)s2)cc1 | 8 | 76* | 33* | 5006 | 11 | 0 | -3 | -1
Cc1ccccc1NC(=O)CN(c1ccc(F)cc1)S(C)(=O)=O | 0 | 42* | -5 | 3419 | 4 | 0 | -5 | -2
CN(C)CCN1CCN(C2CN(C3CCCC3)S(=O)(=O)C2)CC1 (centres undefined) | -1 | -7 | -4 | 5709 | / | / | / | /
COc1ccccc1NC(=O)Nc1ccc2c(c1)OCCO2 | 0 | -4 | -4 | 9310 | -1 | / | / | /
COCCN(C(=O)c1ccccc1)c1nnc(-c2cccnc2)s1 | 2 | 36* | 5 | 4193 | 0 | 1 | -2 | 1
Cc1ccc2cc3cc(C(=O)NCCN4CCOCC4)oc3nc2c1 | 1 | 35* | 3 | 3441 | -17 | 0 | -2 | -1
CCC(C)(C)n1nnnc1C(c1cc2ccc(OC)cc2[nH]c1=O)N1CCc2ccccc2C1 (centres undefined) | 1 | -2 | 1 | 11391 | -75 | / | / | /
Cc1oc(C)c(C(=O)O)c1COc1ccc(C(=O)O)cc1 | 0 | 11 | 4 | 4816 | -4 | / | / | /
CCc1ccccc1NC(=O)c1ccccc1N1C(=O)C2C3C=CC(C3)C2C1=O (centres undefined) | 1 | -5 | 3 | 6164 | 1 | / | / | /
Oc1c(C2=NCCNC(C(F)(F)F)=C2)ccc2ccccc12 | -2 | -10 | -4 | 3156 | 20 | / | / | /
O=C(NCCO)C(=O)Nc1cc2c3c(c1)CCC(=O)N3CCC2 | -1 | -6 | 0 | 5160 | 7 | / | / | /
O=C(c1cccs1)N(Cc1cccc(F)c1)C1CCS(=O)(=O)C1 (centres undefined) | 1 | 1 | 5 | 5123 | 5 | / | / | /
Cc1nn(C)cc1NC(=O)c1cc2nc(-c3ccco3)cc(C(F)(F)F)n2n1 | 1 | -7 | 0 | 3878 | 8 | -1 | 6 | 0
Cc1cccc(OC(=O)c2ccc3c(=O)n4c(nc3c2)CCC4)c1 | 0 | 1 | -4 | 2864 | -5 | / | / | /
CCCCCCCCCCOC(=O)CCN1CC1 | 0 | -4 | 1 | 4248 | -11 | / | / | /
COc1ccc(CNc2nc3ccccc3n2C)c(OC)c1 | -1 | -4 | -8 | 3754 | 3 | / | / | /
CN1C=CC=C/C1=C1\SC(=S)N(c2ccccc2)C1=O | 0 | -2 | -4 | 3391 | 1 | / | / | /
Cc1ccc(C)c2nc(N3CCCC3)c(C#N)cc12 | 36* | 27 | 26 | 4615 | 1 | 16 | 1 | 7
CCC(C(=O)NCCc1ccc(OC)cc1OC)n1nc(C)n2c(cc3occc32)c1=O (centres undefined) | 0 | -1 | 0 | 4122 | -3 | / | / | /
COc1ccc(OC)c(C2=Nn3c(nnc3C3CCCCC3)SC2)c1 | 1 | -8 | 8 | 2896 | 5 | / | / | /
COc1ccc(NC(=O)COC(=O)CNS(=O)(=O)/C=C/c2ccccc2)cc1OC | 0 | -2 | -2 | 2767 | -1 | / | / | /
CC(CN1CCOCC1)C(=O)c1ccccc1 (centres undefined) | 0 | -2 | -3 | 10526 | 4 | 0 | 2 | -3
Cc1cc2nc(-c3ccc(F)cc3)c(Cc3ccccc3)n2c(C)c1Br | 2 | 4 | 3 | 5770 | / | / | / | /
Cc1cccc2cc(C(c3nnnn3C3CCCC3)N3CCOCC3)c(=O)[nH]c12 (centres undefined) | ? | -2 | 0 | 21873* | 1 | -3 | -5 | -4
O=C(CSc1nncn1-c1ccccc1)c1c[nH]c2ccccc12 | 53* | -14 | 15 | 4658 | 3 | 10 | -14 | 12
SMILES | BoNT A protease | BoNT-F LC inh | Anthrax LF inh2 | Bead autofluor | MazF activator | BoNTA LC inh 1 | BoNT-F LC CP1 | Anthrax LF CP1
CC(=O)/C(=C/N(C)C)Sc1ccc(C)cc1 | 0 | 4 | -4 | 2197 | -3 | / | / | /
CCOC(=O)N1CCN(C(=O)COC(=O)C2CCN(S(=O)(=O)c3ccc(C)c(C)c3)CC2)CC1 | 1 | 1 | 0 | 5912 | 1 | / | / | /
O=C(Nc1ccccc1N1CCCCC1)c1ccccc1F | -1 | -5 | -2 | 23407* | 0 | / | / | /
O=C(Nc1c[nH]c(=O)[nH]c1=O)c1cc([N+](=O)[O-])cc([N+](=O)[O-])c1 | -5 | 135* | 7 | 4035 | -4 | 1 | 76* | 1
O=C(Nc1nccs1)C1CC=CCC1 (centres undefined) | -2 | 1 | -2 | 5435 | -4 | / | / | /
COc1cccc(-c2cc(C(=O)N3CCCc4ccccc43)no2)c1 | 25 | 31 | -23 | 12935 | -4 | / | / | /

Source: PubChem BioAssay (several laboratories)
